OTUD3 block – blocks human OTUD3 ubiquitin-rhodamine cleavage; inhibition, % at 25 µM; AID 1645858; Q5T2D3; purified OTUD3, Ub-rhodamine fluorescence, 2 h; 0.7% of 47,000 active
Target sequence (Q5T2D3 whole entry, looked up): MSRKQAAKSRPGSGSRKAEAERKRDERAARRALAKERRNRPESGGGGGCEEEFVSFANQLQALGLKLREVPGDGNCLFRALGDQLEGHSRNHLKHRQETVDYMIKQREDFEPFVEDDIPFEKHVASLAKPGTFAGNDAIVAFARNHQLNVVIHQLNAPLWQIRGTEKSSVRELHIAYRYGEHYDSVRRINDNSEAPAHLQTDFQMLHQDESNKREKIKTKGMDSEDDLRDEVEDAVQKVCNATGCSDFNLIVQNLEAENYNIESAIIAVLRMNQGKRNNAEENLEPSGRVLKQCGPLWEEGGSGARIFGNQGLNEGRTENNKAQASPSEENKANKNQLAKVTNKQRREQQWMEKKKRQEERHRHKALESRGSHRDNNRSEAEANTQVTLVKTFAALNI
USP8 block – human USP8 deubiquitinase inhibition; inhibition, % at 20 µM; 4.2% of 47,000 active; P40818; AID 1645853; purified USP8, Ub-rhodamine cleavage fluorescence, 30 min
UCHL1 block – blocks human UCHL1 ubiquitin-rhodamine cleavage; purified UCHL1, Ub-rhodamine cleavage fluorescence; inhibition, % at 20 µM; 0.2% of 47,000 active; AID 1645859
USP28 block – human USP28 deubiquitinase inhibition. 3% of 47,000 active. AID 1645857. inhibition, % at 25 µM. purified USP28, Ub-rhodamine cleavage fluorescence, 30 min. Q96RU2
USP7 inh – human USP7 deubiquitinase inhibition | 0.3% of 47,000 active | inhibition, % at 20 µM | purified USP7, Ub-rhodamine cleavage fluorescence
USP10 inh – human USP10 deubiquitinase inhibition | Q14694 | inhibition, % at 20 µM | 1.1% of 47,000 active | purified USP10, Ub-rhodamine fluorescence, 60 min
Each line names hits and unclear results; the compound was inactive in the other large screens. Hits are enriched below; roughly 6.8% of the tested compounds scored in any of these assays. Cut-off read from the data, not from the text of the source: active = inhibition above about 30%; inactive = the rest.

COc1cccc(OC)c1C(=O)Nc1ccc2c(c1)CN(C(C)=O)CC2	none
COc1ccc2[nH]c(C(=O)N(Cc3ccccn3)Cc3ccccn3)cc2c1	USP8 block 80.6
CC1CCCCN1c1nc(F)c2c(c1F)S(=O)(=O)CCN2Cc1cccnc1 (centres undefined)	USP8 block 70
O=C(c1ccccc1)N1CCC(c2cccc(Cc3cccc(F)c3)n2)CC1	USP28 block 43.3
COc1ccccc1CNC(=O)CCCCn1c(=O)c2ccccc2n(CC(=O)Nc2ccc(C)cc2C)c1=O	USP8 block 46, USP10 inh 50
COc1ccc(-c2csc3ncnc(N4CCOCC4)c23)cc1	none
Cc1cccc(N2C(=O)/C(=C\c3cc(C#N)n(C)c3C)c3ccccc3C2=O)c1	USP8 block 56, USP10 inh 35
CCCCCCCC[C@@H](C)[C@@H]1OC(=O)[C@H](CO)NC(=O)[C@H](C(=O)c2c[nH]c3ccccc23)NC(=O)[C@@H](CCC(=O)O)NC(=O)[C@H]1C	none
COc1ccc(OC)c(C2=NO[C@]3(C(=O)Nc4ccccc43)[C@H]2C(=O)c2ccc(OC)c(OC)c2)c1	UCHL1 block 84.6
CC(C)CCNC(=O)c1cccc(-c2cnc(NC3CCCCC3)nc2)c1	none
NC(=O)c1cccc(NC(=O)c2cccc(Cl)c2Cl)c1	none
CN1C(=O)N[C@@H](c2ccc(C(=O)O)cc2)[C@@H]2CCCO[C@@H]21	none
COc1ccc(C(=O)Nc2cc3c4c(c2)CC(=O)N4CCC3)cc1	USP28 block 49.4
COc1ccc(-c2cc(=O)n3[nH]c(-c4ccc(F)cc4)cc3n2)cc1	none
O=C(NCc1ccccc1)c1cc2occc2c(Nc2ccc(F)cc2)n1	none
COc1c2nc3ccccc3oc-2cc(=O)c1OC	USP8 block 58
O=C(O)CCCCCN1C(=O)CC(c2ccc(Cl)cc2)CC1=O	USP8 block 55, USP28 block 32
COc1ccc(C(=O)NCCc2c[nH]c3ccccc23)cc1[N+](=O)[O-]	USP28 block 39
COc1ccc(-n2c(SCC(=O)O)nc3c([nH]c4ccccc43)c2=O)cc1OC	none
CC(C)Cc1nc2oc3c(N(C)CCO)ncnc3c2c2c1CCC2	USP28 block 40
Cc1cc2c(cc1S(=O)(=O)N(CCc1ccccc1)Cc1ccccc1)OCC(=O)N2	none
Cc1cc(NC(=O)COc2ccc3oc4c(c3c2)CCCC4)n(-c2ccccc2)n1	USP10 inh 39 (no result: USP28 block)
CCc1ccccc1NC(=O)CNS(=O)(=O)c1cc(-c2noc(C)n2)ccc1C	none
CC(C)N(Cc1cc(=O)[nH]c2ccccc12)C(=O)c1ccc(C(C)(C)C)cc1	USP28 block 34
CC(C)(C)c1nn(-c2ccc(Cl)cc2)c2[nH]c(=O)c(CNCCc3ccccc3)cc12	none
Cc1sc2ncnc(NS(=O)(=O)c3ccc(Cl)cc3)c2c1C	none
CCOc1ccccc1-c1cc(NC(=O)c2cc3ccc4cccnc4c3[nH]2)on1	USP8 block 69.1, USP10 inh 53.1
Cc1sc(NC(=O)c2cccnc2)nc1-c1ccc2c(c1)NC(=O)CO2	USP8 block 31
COc1cc(OC)c2c(=O)cc(-c3ccccc3)oc2c1OC	none
COc1ccc(NC(=O)c2nnc(C(=O)NCCN3CCCCCC3)s2)cc1	OTUD3 block 34
COc1ccc(C)cc1NC(=O)N1CCC2(C1)Nc1cccnc1NC2=NC1CCCC1 (centres undefined)	none
CC1Oc2ccccc2C(=O)N(Cc2ccc([N+](=O)[O-])cc2)C1=O (centres undefined)	USP28 block 73.7
O=C1CCN(c2ncnc3cc(-c4ccc(F)cc4)sc23)CC1	none
Cc1ccccc1NC(=O)Cn1cncc(-c2nc(-c3ccccc3)cs2)c1=O	none
O=C(c1cn2cc(Cl)ccc2n1)N1CCC2(CC1)OCCO2	none
CCN1CCN(c2ccc(NC(=O)COc3ccccc3C)cc2)CC1	none
CC(=O)c1ccc(NC(=O)CN2CCCc3ccccc32)cc1	none
CN(C(=O)c1cccc2cccnc12)c1nc2c(s1)CCc1occc1-2	USP8 block 64
COc1ccc(NC(=O)Cn2c(=O)n(CCCCC(=O)NCc3ccco3)c(=O)c3ccccc32)cc1Cl	USP10 inh 59
O=S(=O)(c1cccc(F)c1)N1CCN(c2nnnn2-c2ccccc2)CC1	OTUD3 block 41
COCCNC(=O)Cn1c(=O)n(Cc2ccc(C(=O)NCc3ccc(C)cc3)cc2)c(=O)c2ccccc21	OTUD3 block 47, USP28 block 84
Cc1ccc(Cn2cc(-c3noc(C(=O)Nc4cc(F)ccc4F)n3)nn2)cc1	USP8 block 90, USP10 inh 51
COc1cc2c(c(OC)c1OC)-c1ccc(NCC(O)c3ccccc3)c(=O)cc1[C@@H](NC(C)=O)CC2 (some centres undefined)	none
Cc1ccc(NC(=O)CC2=NC(=O)C(CC(=O)Nc3ccccc3C)S2)cc1 (centres undefined)	USP8 block 39
CCCCOc1ccc(C(=O)Oc2ccc(-n3cnnn3)cc2)cc1	USP8 block 33
NC(=O)N[C@@H]1C[C@H](O)[C@@H](N2CCN(c3ccccc3)CC2)[C@@H]1O	none
Cn1nc(C2CCN(C(=O)Cc3cccc(F)c3)CC2)c2nccnc21	USP8 block 82
COc1cccc(C(=O)Nc2ccc3nc(N4CCN(c5ncccn5)CC4)cc(C)c3c2)c1OC	USP8 block 58.6
Cc1ccc(S(=O)(=O)Nc2cccc(Cl)c2)cc1NC(=O)CCc1ccccc1	none
CC(=O)Nc1cc(-c2ccc(Cl)cc2)nn(CC(=O)N2CCc3ccccc32)c1=O	none
COCC(C)n1c(C)cc(C(=O)CSc2nncn2-c2ccccc2OC)c1C (centres undefined)	none
Cc1ccccc1C(=O)c1ccc(C(=O)NC2CCCCCC2)[nH]1	USP8 block 41
COc1ccc(/C=C/C(=O)Nc2cccc(S(=O)(=O)Nc3ccccc3Cl)c2)c(OC)c1	USP8 block 65.6, USP28 block 52.2, USP10 inh 62.1
O=C(COc1nsnc1N1CCOCC1)Nc1ccc(F)c(F)c1	none
O=C(NCc1ccc(F)cc1)c1c(O)c2ccccc2[nH]c1=O	none
CC(C)(C)N=C1Nc2ncccc2NC12CCN(C(=O)Nc1cc(F)cc(F)c1)C2 (centres undefined)	none
Cc1sc(NCc2ccccc2)nc1-c1ccccc1	USP28 block 40.3
O=C(COC(=O)c1cc2ccccc2cc1O)Nc1ccc(Cl)cn1	USP8 block 36.8
Cc1ccc(-c2nn(C(C)(C)C)c3ncnc(NS(=O)(=O)c4ccc(Cl)cc4)c23)cc1	USP10 inh 41.7

High-throughput results as filed in PubChem.
